Screens as filed in PubChem BioAssay.
PostGolgi yeast = growth inhibition of a yeast mutant, post-Golgi transport screen | post-Golgi transport phenotypic cell assay | inhibition, % at 10 µM | 98,000 tested, 0.9% active | AID 739;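 further: yeast cells grown in 1536-well plates; yeast grown about 18 h at 30C before absorbance read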
CYP2C9 activ = increases human cytochrome P450 2C9 activity; P11712; recombinant CYP2C9, luciferin-H conversion, luminescence; stronger effect = higher value; factor 1 = untreated enzyme, 0 = blocked; activation factor at 5 µM; 96,000 tested, 1.4% active;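 active means activation factor of 2 or more for CYP2C9 at a 5 µM dose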
CYP2C19 act = activators of human cytochrome P450 2C19; recombinant CYP2C19, luciferin-H EGE luminescence; stronger effect = higher value; 0 = fully inhibited enzyme, 1 = untreated enzyme; activation factor at 5 µM; 96,000 tested, under 10 active; AID 1025;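 active means activation factor of at least 2 at 5 µM in the primary screen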
Target sequence (P33261 whole entry, looked up): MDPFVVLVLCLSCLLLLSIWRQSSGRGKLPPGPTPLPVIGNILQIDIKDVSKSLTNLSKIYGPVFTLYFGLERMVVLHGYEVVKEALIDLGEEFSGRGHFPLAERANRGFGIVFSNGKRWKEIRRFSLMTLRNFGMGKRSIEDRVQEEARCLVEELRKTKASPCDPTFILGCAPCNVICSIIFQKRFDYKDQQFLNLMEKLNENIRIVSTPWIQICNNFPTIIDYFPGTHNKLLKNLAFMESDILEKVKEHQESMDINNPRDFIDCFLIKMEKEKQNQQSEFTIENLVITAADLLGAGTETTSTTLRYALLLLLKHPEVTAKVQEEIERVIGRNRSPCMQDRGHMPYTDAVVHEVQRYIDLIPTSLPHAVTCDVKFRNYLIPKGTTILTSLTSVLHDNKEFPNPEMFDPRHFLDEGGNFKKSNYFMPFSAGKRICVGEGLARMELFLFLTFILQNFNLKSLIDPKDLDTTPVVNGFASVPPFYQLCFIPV
CYP2C19 inh = blocks human cytochrome P450 2C19 | P33261 | CYP2C19 Supersomes, luciferin-H EGE luminescence, 30 min | inhibition, % at 5 µM | 96,000 tested, 21% active | AID 778;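 active means CYP2C19 inhibition above a set limit at 5 µM in the primary screen, cut at about 50% in these data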
PostGolgi ctrl = yeast control strain growth, post-Golgi counter-screen; 98,000 tested, 5% active; AID 738; inhibition, % at 10 µM; efflux-deficient yeast background strain, growth absorbance A615, 16 h
CYP2C9 inh = human CYP2C9 inhibition. P11712. 96,000 tested, 20% active. CYP2C9 Supersomes, luciferin-H conversion, luminescence. inhibition, % at 5 µM;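 active means blocking of liver enzyme CYP2C9 beyond about 50% at 5 µM, limit read from the data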
Numbers stand for hits; 0 = inactive; - = no result given. Rows were chosen to be rich in hits. Some 32% of all compounds tested hit in one or more screens of this group. Unless noted, no stated cut-off is given here; in the data, active means inhibition above about 30%; inactive means the rest.

SMILES | PostGolgi yeast | CYP2C9 activ | CYP2C19 act | CYP2C19 inh | PostGolgi ctrl | CYP2C9 inh
O=c1[nH]c(=O)n(C2CCCCC2)c(O)c1C=NCCCn1ccnc1 | 0 | 0 | 0 | 61 | 0 | 50
Cc1ccc(Cl)cc1N1CCN(CCN)CC1 | 0 | 0 | 0 | 59 | 0 | 0
CCOC(=O)[C@]1(C#N)[C@@H]2C=CC(C(C)=O)=CN2[C@@H](C(N)=O)[C@@H]1c1ccsc1 | 0 | 0 | 0 | 0 | 0 | 0
CCN1CCN(c2ccc(NC(=O)C(C)C)cc2Cl)CC1 | 0 | 0 | 0 | 0 | 0 | 0
O=C(Cc1ccccc1)N1CCN(Cc2cccnc2)CC1 | 0 | 0 | 0 | 76 | 0 | 0
C=CCn1c(O)c(C(CC)=NCc2cc(OC)cc(OC)c2)c(=O)[nH]c1=O | 0 | 0 | 0 | 0 | 34 | 95
O=c1[nH]c(=S)n(CCC2=CCCCC2)c(O)c1C=NCCCn1ccnc1 | 0 | 0 | 0 | 93 | 0 | 98
CCCCn1c(O)c(C(CC)=NCc2ccc3c(c2)OCO3)c(=O)[nH]c1=O | 0 | 0 | 0 | 74 | 55 | 82
Cc1cc(NC(=O)COC(=O)c2c(C)nn(Cc3ccccc3Cl)c2Cl)no1 | 0 | 0 | 0 | 0 | 0 | 0
Cc1cc(C)c(S(=O)(=O)NCC2CCC(C(=O)N3CCC4(CC3)OCCO4)CC2)c(C)c1 (configuration not stated) | 0 | 0 | 0 | 0 | 0 | 0
C=CCn1c(O)c(C(CC)=NCCC2=CCCCC2)c(=O)[nH]c1=O | 0 | 0 | 0 | 0 | 38 | 0
CCN(CC)CCN=Cc1c(O)n(C2CCCCCC2)c(=O)[nH]c1=O | 0 | 0 | 0 | 0 | 0 | 0
O=C(CNS(=O)(=O)c1cccs1)N1CCC2(CC1)OCCO2 | 0 | 0 | 0 | 52 | 0 | 0
O=C1CC(N2CCC(n3c(=O)[nH]c4ccccc43)CC2)C(=O)N1c1ccc(F)cc1 (configuration not stated) | 0 | 0 | 0 | 0 | 0 | 0
CCSP1(=S)N=C(N2CCOCC2)C(C#N)=C2CCCN21 (configuration not stated) | 0 | 0 | 0 | 0 | 0 | 0
Cc1nn(Cc2ccccc2)c(C)c1C(=O)OCC(=O)Nc1ccccc1SCC#N | 0 | 0 | 0 | 86 | 0 | 96
Cn1c(O)c(C=NC2CC(C)(C)NC(C)(C)C2)c(=O)n(C)c1=O | 0 | 0 | 0 | 0 | 0 | 0
CN(C)CCN=Cc1c(O)n(CCC2=CCCCC2)c(=O)[nH]c1=O | 0 | 0 | 0 | 0 | 0 | 0
O=C(Oc1c(Cl)cc(Cl)c2ccccc12)N1CCCCC1 | 0 | 0 | 0 | 0 | 37 | 0
Cc1cccc(NC(=O)CSc2nnc([C@@H](N)Cc3c[nH]c4ccccc34)o2)c1C | 0 | 0 | 0 | 0 | 0 | 0
CC(=NCCCN1CCCCC1)c1c(O)n(Cc2ccccc2)c(=O)[nH]c1=O | 0 | 0 | 0 | 0 | 0 | 59
CCCCCCN=C(C)c1c(O)n(Cc2ccccc2)c(=O)[nH]c1=O | 0 | 0 | 0 | 0 | 35 | 0
Cn1c(O)c(/C=N/c2ccccn2)c(=O)n(C)c1=O | 0 | 0 | 0 | 0 | 0 | 0
O=C(Cn1ncc2c3ccccc3n(Cc3ccc(F)cc3)c2c1=O)N1CCC2(CC1)OCCO2 | 0 | - | - | - | 0 | -
Fc1ccc(CCNCc2ccccc2Cl)cc1 | 0 | 0 | 0 | 96 | 0 | 0
SMILES | PostGolgi yeast | CYP2C9 activ | CYP2C19 act | CYP2C19 inh | PostGolgi ctrl | CYP2C9 inh
COc1ccc(Oc2cc(NC(=O)c3nn(C)cc3[N+](=O)[O-])cc([N+](=O)[O-])c2)cc1 | 0 | 0 | 0 | 66 | 0 | 91
Cc1ccc2c(c1)CC1(CN2C)C(=O)NC(=O)N(C(C)C)C1=O (configuration not stated) | 0 | 0 | 0 | 82 | 0 | 0
CC(=NCCC1=CCCCC1)c1c(O)n(C)c(=O)n(C)c1=O | 0 | 0 | 0 | 0 | 0 | 50
O=c1[nH]c(=S)n(CCC2=CCCCC2)c(O)c1C=NCc1cccnc1 | 0 | 0 | 0 | 0 | 0 | 0
O=C(Cc1ccccc1)N1CCN(CC2CC=CCC2)CC1 (configuration not stated) | 0 | 0 | 0 | 0 | 0 | 0
CC1CN=C(NCc2ccccc2)S1 (configuration not stated) | 0 | 0 | 0 | 0 | 0 | 0
O=c1[nH]c(=O)n(CCc2ccc(F)cc2)c(O)c1C=NCCCn1ccnc1 | 0 | 0 | 0 | 0 | 0 | 68
CC(=NCc1ccco1)c1c(O)n(Cc2ccccc2)c(=O)[nH]c1=O | 0 | 0 | 0 | 0 | 0 | 0
O=c1cccc2n1CC1CC2CN(C(c2cccc(F)c2)c2sc3ncnn3c2O)C1 (configuration not stated) | 0 | 0 | 0 | 0 | 0 | 0
Cc1cc(NC(=O)COC(=O)c2c(C)nn(Cc3ccccc3)c2C)no1 | 0 | 0 | 0 | 0 | 0 | 65
CN1C(=O)N(C)C(=O)C2(Cc3c(ccc4ccccc34)N(C)C2)C1=O | 0 | 0 | 0 | 66 | 0 | 0
CCC(C)N1C(=O)NC(=O)C2(Cc3cc(C)ccc3N(C)C2)C1=O (configuration not stated) | 0 | 0 | 0 | 89 | 0 | 70
O=c1[nH]c(=O)n(CCC2=CCCCC2)c(O)c1C=NCCCn1ccnc1 | 0 | 0 | 0 | 86 | 0 | 97
CC(=NCCN1CCCCC1)c1c(O)n(Cc2ccccc2)c(=O)[nH]c1=O | 0 | 0 | 0 | 0 | 0 | 0
CCOC(=O)c1ccc(N2C(=O)CC(N3CCC(C#N)(c4ccccc4)CC3)C2=O)cc1 (configuration not stated) | 0 | 0 | 0 | 0 | 0 | 0
O=C1NC(=O)C2(Cc3ccccc3N3CCOCC32)C(=O)N1c1ccccc1 (configuration not stated) | 0 | 0 | 0 | 0 | 0 | 0
O=C1NC(=O)C(CCc2ccccn2)(Cc2ccc3c(c2)OCO3)C(=O)N1CCc1ccccc1 (configuration not stated) | 0 | 0 | 0 | 55 | 0 | 0
CCOc1cc(C=C2C(=O)NC(=O)NC2=O)ccc1OS(=O)(=O)c1ccccc1 | 0 | 0 | 0 | 54 | 0 | 0
Cc1nn(Cc2ccccc2)c(C)c1C(=O)OCC(=O)NCc1ccco1 | 0 | 0 | 0 | 60 | 0 | 70
CCC(=Nc1ccc2c(c1)CCC2)c1c(O)n(C)c(=O)n(C)c1=O | - | 0 | 0 | 0 | - | 0
O=c1[nH]c(=O)n(C2CCCCC2)c(O)c1C1NCCc2ccccc21 (configuration not stated) | 0 | 0 | 0 | 0 | 0 | 0
Cc1ccc2c(c1)CC1(CN2C)C(=O)NC(=O)N(CCC2=CCCCC2)C1=O (configuration not stated) | 0 | 0 | 0 | 0 | 40 | 0
O=C1CC(N2CC=C(c3ccccc3)CC2)C(=O)N1c1ccc(F)cc1 (configuration not stated) | 0 | 0 | 0 | 0 | 0 | 62
Cc1ccc(C2C(S(C)(=O)=O)=C(O)C(=O)N2c2ccccc2)cc1 (configuration not stated) (tested in a mixture with another compound) | 0 | 0 | 0 | 0 | 0 | 0
C=CCn1c(O)c(C(CC)=NCCCO)c(=O)[nH]c1=O | 0 | 0 | 0 | 0 | 0 | 0
